40 compounds from PubChem BioAssay (NCATS) can be followed below.

Inconclusive results are not listed. Active and inactive are the calls of the source. The call rests on the fitted dose curve; in most records, active means well fitted inhibition curve with a large enough effect; inconclusive means small, poorly fitted or top-dose-only effect; inactive means flat fitted curve, though single readings scatter.

The assay can be described thus: qHTS of Trypanosoma Brucei Inhibitors: LOPAC Validation (AID 624147). To be noted: purified enzyme assay, luminescence, 45 min; series mostly up to 57.5 µM. From the text: Members of the Trypanosomatidae family of parasitic protozoans cause a spectrum of diseases throughout the tropical and subtropical world. Sleeping sickness, caused by two subspecies of Trypanosoma brucei, is endemic to areas of sub-Saharan Africa, while Chagas' disease, a manifestation of Trypanosoma cruzi infection, is prevalent throughout Central and South America. In addition, many species of Leishmania are responsible for a range of cutaneous and visceral diseases, causing ulcers, destructive lesions and kalaazar, a lethal infection of the viscera. These diseases cause severe public health and economic burdens on populations that are often already caught in a tragic cycle of poverty, poor nutrition and disease. Collectively, parasites of the trypanosomatid family infect 30 million people worldwide (~500 million live in endemic areas), and account for ~130K deaths annually. Existing treatments have developed little in the past 50 years, and suffer from toxicity, poor efficacy and resistance; the goal of this project is to develop lead drugs that will be suitable for entry into pre-clinical trials.
Glycolysis in axenically cultured T. cruzi, representing the intracellular pathogenic stage, is also essential for these parasites. {Engel, 1987} This project aims to discover and optimize selective inhibitors of the glycolytic enzyme pyruvate kinase (PYK) from Trypanosoma brucei, the parasite that causes sleeping sickness. […] Trypanosomatid PYKs show significant differences from their human counterparts including only 47-50% sequence identity and different allosteric and activation properties.{Callens, 1992} To this end, a qHTS was done against the MLSMR to discover inhibitors.
NIH Molecular Libraries Probe Production Network [MLPCN]
NIH Chemical Genomics Center [NCGC]
PI Name: Malcolm Walkinshaw, University of Edinburgh
2 uL of TbPYK/substrate buffer (columns 1-3, 5-48) are dispensed into Greiner white solid bottom 1536-well assay plates; column 4 receives only TEA buffer as 0x TbPYK controls. Compounds are then transferred via Kalypsys pin tool equipped with 1536-pin array (10 nL slotted pins, V&P Scientific, San Diego, CA). Following addition of compound, 2 uL of ADP (130 uM final concentration, all columns) is added to initiate the reaction. The plates are then incubated at room temperature for 45 minutes. Kinase-Glo Plus reagent is added (3 uL) and plates incubated for 10 minutes, before being transferred to a ViewLux high-throughput CCD imager (PerkinElmer) wherein single end-point measurements of luminescence are acquired using a clear filter. All reagents are diluted in an assay buffer consisting of 50 mM TEA (pH 7.2), 100 mM KCl, 10 mM MgCl2, 0.05% BSA and 0.01% Tween-20.
All screening operations will be performed on a fully integrated robotic system (Kalypsys, San Diego, CA) containing one RX-130 and two RX-90 anthropomorphic robotic arms (Staeubli, Duncan, SC). Library plates will be screened starting from the lowest and proceeding to the highest concentration. Vehicle-only plates, with DMSO being pin-transferred to columns 5-48, will be inserted uniformly at the beginning and the end of each library in order to monitor and record any shifts in the background, which can be affected by reagent dispensers or loss in enzyme activity over time. Screening data will be corrected, normalized, and concentration-effect relationships will be derived by using publicly-available curve fitting algorithms developed in-house (http://ncgc.nih.gov/pub/openhts).
(Quantitative high-throughput screening tests each substance at several concentrations.)
As to `Cc1ccc(=O)n(-c2ccccc2)c1`, the compound was called inactive. Turning to `CC(=O)Oc1cc(C(C)C)c(OCCN(C)C)cc1C`, the result was inactive.

As for `CN(C)CCN(Cc1cccs1)c1ccccn1`, the result was inactive. The same measure for `CC(N=C(NC#N)Nc1ccncc1)C(C)(C)C` (stereo not given): “inactive”; for `OCCN1CCN(CC/C=C2/c3ccccc3Sc3ccc(C(F)(F)F)cc32)CC1`: “inactive”. Take `CN1C(=O)CC[C@H]1c1cccnc1`: the compound was classed as inactive. In the case of `CCn1cc(C(=O)O)c(=O)c2cc3c(cc21)OCO3`, the call was inactive.

Take `CCCNC(C)C(=O)Nc1ccccc1C` (stereo not given): the call was inactive. `O=C(CCCN1CCC(O)(c2cccc(C(F)(F)F)c2)CC1)c1ccc(F)cc1`: the compound was classed as inactive. As for `CCCCNC(=O)NS(=O)(=O)c1ccc(C)cc1`, the call was inactive. Consider `Cc1nnc(SCC2=C(C(=O)O)N3C(=O)[C@@H](NC(=O)Cn4cnnn4)[C@H]3SC2)s1`, for which the outcome was inactive. Turning to `CNCCCN1c2ccccc2CCc2ccccc21`, the result was inactive. On to `CC(=O)OC(C)C[N+](C)(C)C` (stereo not given), for which the call was inactive. Turning to `NC/C=C/C(=O)O`, the compound was classed as inactive.

Regarding `COc1cc(C(=O)OCCCN2CCCN(CCCOC(=O)c3cc(OC)c(OC)c(OC)c3)CC2)cc(OC)c1OC`, the outcome was inactive. `COc1cc(Cc2cnc(N)nc2N)cc(OC)c1OC`: the outcome was inactive. As for `Cc1nc2c([nH]1)c(=O)n(C)c(=O)n2Cc1ccco1`, the compound was called inactive. In the case of `C[C@]12CCC(=O)C=C1CC[C@@H]1[C@@H]2CC[C@@]2(C)[C@H]1CC[C@]2(O)C(=O)CO`, the compound was called inactive. The value for `NS(=O)(=O)c1cc2c(cc1Cl)NC(C1CC3C=CC1C3)NS2(=O)=O` (stereo not given) was “inactive”. On to `C[N+](C)(C)CCCCCCCCCC[N+](C)(C)C`, for which the result was inactive. For the compound `CCc1c(C)[nH]c2c1C(=O)C(CN1CCOCC1)CC2` (stereo not given), the result was inactive. For the compound `CC(C)(C)c1ccc(C(=O)CCCN2CCC(OC(c3ccccc3)c3ccccc3)CC2)cc1`, the call was inactive. As to `CN(C(=O)CCCOc1ccc2[nH]c(=O)ccc2c1)C1CCCCC1`, the compound was classed as inactive. Turning to `NC(Cc1ccc(Cl)cc1)C(=O)O` (stereo not given), the call was inactive.

`CN(C)CC[C@@H](c1ccc(Br)cc1)c1ccccn1`: the result was inactive. On to `C=CCc1ccccc1OCC(O)CNC(C)C` (stereo not given), for which the call was inactive. Turning to `CCC(=O)c1ccc2c(c1)N(CCCN(C)C)c1ccccc1S2`, the outcome was inactive. Take `CC[N+](C)(C)c1cccc(O)c1`: the compound was classed as inactive. The same measure for `CN1CCN(CC(=O)N2c3ccccc3C(=O)Nc3cccnc32)CC1`: “inactive”; for `CC1=NS(=O)(=O)c2cc(Cl)ccc2N1`: “inactive”. The value for `C[C@]12CC[C@@H]3c4ccc(O)cc4C[C@@H](CCCCCCCCCS(=O)CCCC(F)(F)C(F)(F)F)[C@H]3[C@@H]1CC[C@@H]2O` (stereo not given in full) was “inactive”; that for `C#CCN(C)CCCOc1ccc(Cl)cc1Cl` was “inactive”; that for `C[N+](C)(C)CCOC(N)=O` was “inactive”. Take `NC(=O)c1cn(Cc2c(F)cccc2F)nn1`: the compound was classed as inactive. For the compound `CCCN(CCC)CCc1cccc2c1CC(=O)N2`, the call was inactive. As to `C[C@]12CCC(=O)C=C1CC[C@@H]1[C@@H]2C(=O)C[C@@]2(C)[C@H]1CC[C@]2(O)C(=O)CO`, the compound was called inactive.

`Cc1nc2sccn2c(=O)c1CCN1CCC(=C(c2ccc(F)cc2)c2ccc(F)cc2)CC1`: the call was inactive. Take `Cc1nc2ccccn2c(=O)c1CCN1CCC(C(=O)c2ccc(F)cc2)CC1`: the result was inactive. The same measure for `Fc1ccc(C(c2ccc(F)cc2)N2CCN(C/C=C/c3ccccc3)CC2)cc1`: “inactive”; for `NC(=O)c1ncn([C@@H]2O[C@H](CO)[C@@H](O)[C@H]2O)c1O`: “inactive”.
